ChEMBL document CHEMBL3433997, “St. Jude Leishmania screening dataset” (2016)
Values joined by “and” are separate entries in the source; they are usually repeats but may differ in a detail not shown here. Equal values may be shown once.

These compounds were tested against Solute carrier family 2, facilitated glucose transporter member 1 (Homo sapiens) (UniProt P11166) (assay: ST_JUDE_LEISH: Cytotoxicity at 2uM final concentration against transgenic Leishmania Mexicana promastigotes LmGLUT1 that are glucose transport deficient and complemented with the human glucose transporter GLUT1. Activity is measured by DNA content using SYBR green in vitro).
Chain of Solute carrier family 2, facilitated glucose transporter member 1 (Homo sapiens) (P11166 whole entry): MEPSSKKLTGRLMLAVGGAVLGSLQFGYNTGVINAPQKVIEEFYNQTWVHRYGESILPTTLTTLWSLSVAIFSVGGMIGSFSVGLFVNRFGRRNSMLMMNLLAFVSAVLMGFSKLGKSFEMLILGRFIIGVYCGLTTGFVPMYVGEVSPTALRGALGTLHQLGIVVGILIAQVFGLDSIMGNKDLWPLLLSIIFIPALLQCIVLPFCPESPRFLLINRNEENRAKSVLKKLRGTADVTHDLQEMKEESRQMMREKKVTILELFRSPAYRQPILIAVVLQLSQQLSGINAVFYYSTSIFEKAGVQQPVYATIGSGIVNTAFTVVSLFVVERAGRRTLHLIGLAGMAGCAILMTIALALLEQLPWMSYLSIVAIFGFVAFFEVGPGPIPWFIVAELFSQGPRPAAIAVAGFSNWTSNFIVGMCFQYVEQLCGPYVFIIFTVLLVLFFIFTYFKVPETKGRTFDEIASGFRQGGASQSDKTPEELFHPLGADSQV
Format: functional
`O=C1Nc2ccccc2/C1=N/NC(=S)N1CCOCC1` was tested, and the inhibition was -0.69%. `CN1CCCC(CN2CCN(Cc3ccc(-c4cccc(-c5nc6cc(F)ccc6[nH]5)c4)cc3)CC2)C1` (stereo not given) showed an inhibition of -0.56%. For `COC(=O)c1cccc(CNCc2ccc(-c3cccc(-c4nc5ccccc5[nH]4)c3)cc2)c1`, the inhibition was -2.56%. `CS(=O)(=O)N1CC2(CCN(CCC(NC(=O)NCc3ccccc3Cl)c3ccc(Cl)c(Cl)c3)CC2)c2ccccc21` (stereo not given) showed an inhibition of 1.26%. `CC1CCCC(NC(=O)CCOc2ccccc2)C1` (stereo not given) showed an inhibition of 7.23%. For `O=C(NC1CCCCC1)N(Cc1cccc(-c2ccc(CNC3CCCC3)cc2)c1)C1CCN(Cc2ccccc2)CC1`, the inhibition was 16%. `CC(=O)Nc1ccc(CN(C)C2CCN(c3cc(NC(=O)c4cccc(C)c4)ccn3)CC2)cc1` showed an inhibition of 2.4%. `NCC(NC(=O)c1ccc(-c2c[nH]c3ncccc23)s1)c1ccccc1` (stereo not given) showed an inhibition of 51.9%. `Cc1cc(I)ccc1Nc1nc2nonc2nc1Nc1ccc(I)cc1C` was tested, and the inhibition was 9.92%. `Cn1c(=O)c2cc(C(=O)NCCCN3CCCCCC3)sc2c2ccccc21` showed an inhibition of 2.89%. `Cc1nc(-c2ccccc2)nc(N2CCN(C(=O)c3ccco3)CC2)c1Cc1ccccc1F` gave an inhibition of 7.73%. `CCN(CC)CCOc1ccc(N(Cc2ccc(C(C)(C)C)cc2)C(=O)c2ccc(Cc3ccccc3)cc2)cc1OC` showed an inhibition of 17.8%. `COc1ccc2nccc([C@@H](O)CN3CCC(NC(=O)c4ccc(Oc5ccccc5)cc4)CC3)c2c1` showed an inhibition of 3.02%. With `COc1ccc2nccc(N3CCC(CCNCc4cc5c(cn4)OCCO5)CC3)c2n1` the inhibition was -0.34%. `CN1CCC(C(=O)N(Cc2ccc(-c3ccc(CNCCc4ccc(S(C)(=O)=O)cc4)cn3)cc2)Cc2ccc3c(c2)OCO3)CC1` was tested, and the inhibition was 2.03%. In the case of `COc1ccc(C[C@H](N)C(=O)N[C@H]2[C@@H](O)[C@H](n3cnc4c(N(C)C)ncnc43)O[C@@H]2CO)cc1`, the inhibition is reported as 3.7% and 0.1%. With `CCN(CCCN1CCCCC1)c1cc(C)nc(Nc2ccc(Oc3ccccc3)cc2)n1` the inhibition was 5.66%. `N#Cc1cnc(Nc2ccc(Oc3ccccc3)cc2)nc1Nc1cccc(S(N)(=O)=O)c1` gave an inhibition of -0.14%. For `O=S(=O)(c1ccccc1C(F)(F)F)C1CC2CCC(C1)N2S(=O)(=O)c1ccc(Cl)c(C(F)(F)F)c1` (stereo not given), the inhibition was 4.13%. `O=C(c1cncc(-c2ccccc2)c1)N(Cc1cncn1Cc1ccccc1F)CC1CC1` gave an inhibition of 0.88%. Work on `CCn1c(-c2nonc2N)nc2c(-c3cccc(NC(=O)Nc4ccc(Cl)cc4)c3)ncc(OCCCN)c21` yielded an inhibition of 1.03%. With `Fc1ccc2[nH]ccc(=NN=CC=Cc3ccccc3)c2c1` the inhibition was 1.52%. With `Cc1noc(C)c1-c1ccc2c(Nc3ccccc3C(C)(C)C)c(C(=O)NCc3cccc4ccccc34)cnc2c1` the inhibition was 2.41%. In the case of `Cc1ccc(C(=O)Nc2cccc([N+](=O)[O-])c2)cc1S(=O)(=O)N1CC(C)CC(C)C1` (stereo not given), the inhibition is reported as 6.34%. Compound `O=[N+]([O-])c1ccccc1/C=N/Nc1ccnc2cc(Cl)ccc12` has an inhibition of 4.36%. For `Clc1ccc(Nc2nc3ccc(Cl)cc3nc2Nc2ccc(Cl)cc2)cc1`, the inhibition was 7.56%. With `O=c1cc(NCCCNCc2ccccc2-c2ccccc2)[nH]c2ccccc12` the inhibition was 2.76%. With `O=C(Nc1cccc(CN2CCCN(Cc3ccc(O)cc3)CC2)c1)c1cccc(Cl)c1` the inhibition was 12.2%. In the case of `Cc1nc(NC2=NCN(CCCN3CCOCC3)CN2)nc2c(C)cccc12`, the inhibition is reported as 8.37%. In the case of `O=C(Nc1ccc(-c2cccc(-c3nc4cc(C(F)(F)F)ccc4[nH]3)c2)cc1)Nc1ccc(F)c(F)c1F`, the inhibition is reported as 0.81%. Compound `O=C(NC1CCCCC1)N(Cc1ccc(-c2cccc(CNCc3ccc4c(c3)OCO4)c2)cc1)C1CCN(Cc2ccccc2)CC1` has an inhibition of 2.19%. Compound `COc1cccc(CNC[C@@H](O)[C@H](Cc2ccccc2)NC(=O)c2cc(C3CCCC3)cc(N3CCCCS3(=O)=O)c2)c1` has an inhibition of 0.71%. For `CN(CCCN(C)c1cc(NC(=O)c2ccc(F)cc2)ccn1)Cc1cccc(O)c1`, the inhibition was -1.12%. In the case of `COc1ccc(Nc2nccc(N3CCC(NC(=O)Nc4cc(C)ccc4C)C3)n2)cc1` (stereo not given), the inhibition is reported as 10.3%. For `COc1cc2nccc(Nc3cccc(Oc4ccccc4)c3)c2cc1OC`, the inhibition was 12.8%. With `CCc1nc2c(N)nc(N)nc2nc1-c1ccc(OC)cc1` the inhibition was 0.85%. `CC(=O)c1c(C)[nH]c(C(=O)Nc2ccc(-c3nc4ccc(C)cc4s3)cc2)c1C` was tested, and the inhibition was -0.62%. `CCOC(=O)c1ccc(OCCCCCCOc2ccc(Br)cc2)cc1` showed an inhibition of 1.32%. `O=C(NC(Nc1ccc([N+](=O)[O-])cc1)C(Cl)(Cl)Cl)c1ccc(Cl)cc1` (stereo not given) showed an inhibition of 0.96%. With `Cc1[nH]c2ccc(-c3ccc(N(C)C)cc3)cc2c(=O)c1Cl` the inhibition was 2.49%.

These compounds were tested against Hexose transporter 1 (Plasmodium falciparum) (UniProt O97467) (assay: ST_JUDE_LEISH: Cytotoxicity at 2uM final concentration against transgenic Leishmania Mexicana promastigotes LmPfHT that are glucose transport deficient and complemented with the Plasmodium falciparum hexose transporter. Activity is measured by DNA content using SYBR green in vitro).
Format: functional
`O=C1Nc2ccccc2/C1=N/NC(=S)N1CCOCC1` was tested, and the inhibition was -0.87%. Work on `CN1CCCC(CN2CCN(Cc3ccc(-c4cccc(-c5nc6cc(F)ccc6[nH]5)c4)cc3)CC2)C1` (stereo not given) yielded an inhibition of 1.31%. `COC(=O)c1cccc(CNCc2ccc(-c3cccc(-c4nc5ccccc5[nH]4)c3)cc2)c1` showed an inhibition of -1.88%. `CS(=O)(=O)N1CC2(CCN(CCC(NC(=O)NCc3ccccc3Cl)c3ccc(Cl)c(Cl)c3)CC2)c2ccccc21` (stereo not given) was tested, and the inhibition was 1.46%. `CC1CCCC(NC(=O)CCOc2ccccc2)C1` (stereo not given) gave an inhibition of 6.34%. `O=C(NC1CCCCC1)N(Cc1cccc(-c2ccc(CNC3CCCC3)cc2)c1)C1CCN(Cc2ccccc2)CC1` showed an inhibition of 14.6%. With `CC(=O)Nc1ccc(CN(C)C2CCN(c3cc(NC(=O)c4cccc(C)c4)ccn3)CC2)cc1` the inhibition was 3.41%. For `NCC(NC(=O)c1ccc(-c2c[nH]c3ncccc23)s1)c1ccccc1` (stereo not given), the inhibition was 56.6%. Compound `Cc1cc(I)ccc1Nc1nc2nonc2nc1Nc1ccc(I)cc1C` has an inhibition of 9.02%. `Cn1c(=O)c2cc(C(=O)NCCCN3CCCCCC3)sc2c2ccccc21` was tested, and the inhibition was 4.91%. For `Cc1nc(-c2ccccc2)nc(N2CCN(C(=O)c3ccco3)CC2)c1Cc1ccccc1F`, the inhibition was 9.03%. `CCN(CC)CCOc1ccc(N(Cc2ccc(C(C)(C)C)cc2)C(=O)c2ccc(Cc3ccccc3)cc2)cc1OC` showed an inhibition of 14.8%. For `COc1ccc2nccc([C@@H](O)CN3CCC(NC(=O)c4ccc(Oc5ccccc5)cc4)CC3)c2c1`, the inhibition was 8.83%. With `COc1ccc2nccc(N3CCC(CCNCc4cc5c(cn4)OCCO5)CC3)c2n1` the inhibition was 0.24%. With `CN1CCC(C(=O)N(Cc2ccc(-c3ccc(CNCCc4ccc(S(C)(=O)=O)cc4)cn3)cc2)Cc2ccc3c(c2)OCO3)CC1` the inhibition was 0.87%. In the case of `COc1ccc(C[C@H](N)C(=O)N[C@H]2[C@@H](O)[C@H](n3cnc4c(N(C)C)ncnc43)O[C@@H]2CO)cc1`, the inhibition is reported as 1.9% and 3.79%. Compound `CCN(CCCN1CCCCC1)c1cc(C)nc(Nc2ccc(Oc3ccccc3)cc2)n1` has an inhibition of 5.07%. `N#Cc1cnc(Nc2ccc(Oc3ccccc3)cc2)nc1Nc1cccc(S(N)(=O)=O)c1` gave an inhibition of 5.38%. In the case of `O=S(=O)(c1ccccc1C(F)(F)F)C1CC2CCC(C1)N2S(=O)(=O)c1ccc(Cl)c(C(F)(F)F)c1` (stereo not given), the inhibition is reported as 2.35%. With `O=C(c1cncc(-c2ccccc2)c1)N(Cc1cncn1Cc1ccccc1F)CC1CC1` the inhibition was 0.96%. For `CCn1c(-c2nonc2N)nc2c(-c3cccc(NC(=O)Nc4ccc(Cl)cc4)c3)ncc(OCCCN)c21`, the inhibition was 0.62%. `Fc1ccc2[nH]ccc(=NN=CC=Cc3ccccc3)c2c1` gave an inhibition of 3%. In the case of `Cc1noc(C)c1-c1ccc2c(Nc3ccccc3C(C)(C)C)c(C(=O)NCc3cccc4ccccc34)cnc2c1`, the inhibition is reported as 2.01%. `Cc1ccc(C(=O)Nc2cccc([N+](=O)[O-])c2)cc1S(=O)(=O)N1CC(C)CC(C)C1` (stereo not given) showed an inhibition of 5.86%. With `O=[N+]([O-])c1ccccc1/C=N/Nc1ccnc2cc(Cl)ccc12` the inhibition was 4.22%. For `Clc1ccc(Nc2nc3ccc(Cl)cc3nc2Nc2ccc(Cl)cc2)cc1`, the inhibition was 6.73%. For `O=c1cc(NCCCNCc2ccccc2-c2ccccc2)[nH]c2ccccc12`, the inhibition was 3.22%. Work on `O=C(Nc1cccc(CN2CCCN(Cc3ccc(O)cc3)CC2)c1)c1cccc(Cl)c1` yielded an inhibition of 13.4%. Compound `Cc1nc(NC2=NCN(CCCN3CCOCC3)CN2)nc2c(C)cccc12` has an inhibition of 17.2%. With `O=C(Nc1ccc(-c2cccc(-c3nc4cc(C(F)(F)F)ccc4[nH]3)c2)cc1)Nc1ccc(F)c(F)c1F` the inhibition was 0.04%. `O=C(NC1CCCCC1)N(Cc1ccc(-c2cccc(CNCc3ccc4c(c3)OCO4)c2)cc1)C1CCN(Cc2ccccc2)CC1` showed an inhibition of 1.74%. With `COc1cccc(CNC[C@@H](O)[C@H](Cc2ccccc2)NC(=O)c2cc(C3CCCC3)cc(N3CCCCS3(=O)=O)c2)c1` the inhibition was 1.78%. `CN(CCCN(C)c1cc(NC(=O)c2ccc(F)cc2)ccn1)Cc1cccc(O)c1` was tested, and the inhibition was -0.11%. With `COc1ccc(Nc2nccc(N3CCC(NC(=O)Nc4cc(C)ccc4C)C3)n2)cc1` (stereo not given) the inhibition was 7.52%. In the case of `COc1cc2nccc(Nc3cccc(Oc4ccccc4)c3)c2cc1OC`, the inhibition is reported as 14.4%. `CCc1nc2c(N)nc(N)nc2nc1-c1ccc(OC)cc1` was tested, and the inhibition was 0.84%. Work on `CC(=O)c1c(C)[nH]c(C(=O)Nc2ccc(-c3nc4ccc(C)cc4s3)cc2)c1C` yielded an inhibition of -4.21%. Compound `CCOC(=O)c1ccc(OCCCCCCOc2ccc(Br)cc2)cc1` has an inhibition of 4.52%. For `O=C(NC(Nc1ccc([N+](=O)[O-])cc1)C(Cl)(Cl)Cl)c1ccc(Cl)cc1` (stereo not given), the inhibition was -3.03%. Work on `Cc1[nH]c2ccc(-c3ccc(N(C)C)cc3)cc2c(=O)c1Cl` yielded an inhibition of 3.7%.
